Source: PubChem (National Center for Advancing Translational Sciences (NCATS))
Shiga toxin inh: blocks Shiga toxin action in Vero cells; 9.2% of 290,000 active; AID 2315; inhibition, % at 38.7 µM; Vero cells, Shiga toxin protein synthesis inhibition reporter; in the data active means inhibition mostly above about 28%, no sharp cut-off; inactive means mostly below about 43%
Pf growth 48h: P. falciparum growth inhibition at 48 hours (one generation). 5.9% of 310,000 active. AID 504832. P. falciparum luciferase growth in erythrocytes, 48 h. Potency, µM (doses to about 28.7 µM), most hits filed as inhibitors
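Cell-based growth assay: transgenic P. falciparum expressing firefly luciferase, cultured in red cells within RPMI 1640 containing 0.5% w/v Albumax, 24 mM bicarbonate and gentamycin. A drop in luciferase activity indicates inhibition.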
Giardia FBPA inh-1: blocks Giardia fructose-bisphosphate aldolase activity | A8B2U2 | purified Giardia FBPA | 0.71% of 290,000 active | AID 2451 | Potency, µM (highest dose often 59.6 µM), most hits filed as inhibitors; further: nearly all actives have a fitted effect of over 55% in size
Target sequence (A8B2U2 whole entry, looked up): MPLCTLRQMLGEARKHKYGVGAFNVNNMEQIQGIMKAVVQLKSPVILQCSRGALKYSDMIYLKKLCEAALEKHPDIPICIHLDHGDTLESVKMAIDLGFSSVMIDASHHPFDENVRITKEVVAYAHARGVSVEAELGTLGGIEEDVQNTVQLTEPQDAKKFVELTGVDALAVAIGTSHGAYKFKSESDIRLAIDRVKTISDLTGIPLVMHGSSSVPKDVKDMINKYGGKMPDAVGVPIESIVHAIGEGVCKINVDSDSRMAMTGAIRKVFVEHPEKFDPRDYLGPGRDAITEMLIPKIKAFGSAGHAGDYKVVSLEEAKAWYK
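Giardia FBPA (40 nM reagent) was preincubated 10 min at RT with compound (up to 57.5 uM final), then substrate plus GAPDH/TPI/NAD/arsenate coupling system with diaphorase/resazurin was added; resorufin fluorescence (525/598 nm) was read after 20 min.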
NS1 inh: inhibitors of influenza NS1 protein function; Potency, µM (highest dose often 46.1 µM); 0.4% of 270,000 active; calls by dose curve; further: actives are rising curves; nearly all actives have a fitted effect of over 50% in size
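OD600 was taken as the measure of yeast growth restored by compound in an NS1-expressing S. cerevisiae strain. Cells had been washed out of glucose medium and diluted 1:100 into galactose -URA medium, pH 6.0.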
CHX counter: counter-screen for Shiga toxin inhibitors: cycloheximide protein synthesis inhibition; cell reporter, cycloheximide protein synthesis inhibition counterscreen; max response, %; 12% of 300,000 active; AID 2314; in the data active means max response mostly above about 13%, no sharp cut-off; inactive means mostly below about 14%; further: read at 38.3 µM for the half of the compounds with a filed dose
Pf growth 96h: P. falciparum growth inhibition at 96 hour, primary screen for plastid delayed-death inhibitors; P. falciparum luciferase reporter growth, 96 h; Potency, µM (series often up to 28.7 µM), actives largely listed as inhibitors; 6.9% of 320,000 active
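Luminescence readout: decreased luciferase signal marks inhibited growth of reporter-expressing P. falciparum in infected red cells (2% hematocrit, 0.05% parasitemia final), exposed to compound two generations (96 h, 37 C, 5% CO2).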
Giardia growth: inhibitors of Giardia lamblia growth; shares compounds with Giardia FBPA inh-1; Giardia lamblia trophozoite growth inhibition; Potency, µM (highest dose often 57.5 µM), actives largely listed as inhibitors; 5% of 1,500 active; AID 2785;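 further: trophozoites exposed to compound for 48 h at 37 °C; nearly all actives have a fitted effect of over 70% in size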
Mammalian tox: toxic to mammalian cells in Giardia aldolase counter-screen | AID 2786 | Potency, µM (doses to about 57.5 µM), actives largely listed as inhibitors | 4% of 1,500 active | shares compounds with Giardia FBPA inh-1 | mammalian cell viability counter-screen, qHTS;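 further: Chinese hamster ovary cells used as mammalian cytotoxicity surrogate; viability measured as cellular ATP by luminescence; compound exposure lasted 48 h before reading; nearly all actives have a fitted effect of over 60% in size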
Giardia FBPA inh-2: confirmation of Giardia fructose-bisphosphate aldolase inhibitors; shares compounds with Giardia FBPA inh-1; AID 2787; purified Giardia aldolase enzyme activity, qHTS; Potency, µM (highest dose often 57.5 µM), usual class: inhibitors; 5% of 1,500 active; further: nearly all actives have a fitted effect of over 45% in size
Rabbit FBPA inh: blocks rabbit muscle aldolase in Giardia aldolase selectivity test | shares compounds with Giardia FBPA inh-1 | Rabbit muscle FBPA enzyme inhibition, selectivity counter-screen | Potency, µM (doses to about 57.5 µM), usual class: inhibitors | 4% of 1,500 active; further: nearly all actives have a fitted effect of over 60% in size
Target sequence (P00883 whole entry, looked up): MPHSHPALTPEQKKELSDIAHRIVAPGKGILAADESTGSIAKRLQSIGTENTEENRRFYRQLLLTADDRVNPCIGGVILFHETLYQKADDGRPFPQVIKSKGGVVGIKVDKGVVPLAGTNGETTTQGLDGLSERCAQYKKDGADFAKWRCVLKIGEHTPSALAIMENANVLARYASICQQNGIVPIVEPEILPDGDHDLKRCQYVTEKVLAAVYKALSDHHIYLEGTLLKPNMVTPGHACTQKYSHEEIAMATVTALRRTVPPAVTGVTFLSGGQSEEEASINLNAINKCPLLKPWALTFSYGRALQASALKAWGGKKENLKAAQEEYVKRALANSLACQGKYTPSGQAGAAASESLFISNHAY
GAPDH coupling: GAPDH inhibition flagged for Giardia aldolase hits; Potency, µM (titrated, usually from 57.5 µM), usual class: inhibitors; shares compounds with Giardia FBPA inh-1; GAPDH coupling enzyme counterscreen, biochemical, qHTS; 6% of 1,500 active; further: nearly all actives have a fitted effect of over 55% in size
Hits are given with their value; [ ] = remark or other dose. Sampled rows, rich in hits. Any-hit rate of the full collection: about 21%. Unless noted, the call rests on the fitted dose curve; in most records, active means well fitted curve in the direction sought with a large enough effect; inconclusive means small, poorly fitted or top-dose-only effect, or another doubt; inactive means no such curve, though single readings can be large; an effect the other way counts as inactive or inconclusive.

`O=C1CSC(=S)N1` gave Shiga toxin inh inactive, Pf growth 48h inconclusive, Giardia FBPA inh-1 7.94µM, NS1 inh inactive, CHX counter inactive, Pf growth 96h inactive, Giardia growth inactive, Mammalian tox inactive, Giardia FBPA inh-2 inactive, Rabbit FBPA inh inactive and GAPDH coupling inactive.
`O=c1c2c3c(sc2nc2n1CCC2)CCCC3` gave Shiga toxin inh inactive, Pf growth 48h inactive, Giardia FBPA inh-1 inactive, NS1 inh inactive, CHX counter inactive and Pf growth 96h inconclusive.
Cc1ccc(NC(=O)COC(=O)Cc2ccsc2)c(C)c1 was read as Shiga toxin inh inactive, Pf growth 48h inactive, Giardia FBPA inh-1 inactive, NS1 inh inactive, CHX counter inactive and Pf growth 96h inactive.
`COc1ccc(OC)c(C2CC(=O)N3CN(c4cccc(Cl)c4)CSC3=C2C#N)c1` (stereo unspecified) gave Shiga toxin inh inactive, Giardia FBPA inh-1 3.54µM, NS1 inh inactive, CHX counter inactive, Pf growth 96h 7.38µM, Giardia growth inactive, Mammalian tox inactive, Giardia FBPA inh-2 inactive, Rabbit FBPA inh inactive and GAPDH coupling inactive.
NC(=S)N=Nc1ccc(NN=C(N)N)cc1 was read as Shiga toxin inh inactive, Pf growth 48h 1.2µM, Giardia FBPA inh-1 10µM, NS1 inh inactive, CHX counter inactive, Pf growth 96h inconclusive, Giardia growth inactive, Mammalian tox inactive, Giardia FBPA inh-2 inconclusive, Rabbit FBPA inh inconclusive and GAPDH coupling inconclusive.
For Nc1ncnc2c1ncn2[C@@H]1O[C@H](CO)[C@H](O)[C@H]1O the results were Giardia FBPA inh-1 inactive and NS1 inh inactive.
Screening CN1CCN(NS(=O)(=O)c2cccs2)CC1 returned Shiga toxin inh inactive, Pf growth 48h inactive, Giardia FBPA inh-1 inactive, NS1 inh inactive, CHX counter inactive and Pf growth 96h inactive.
For CC(C)CCCC(C)CCCC(C)CCCCC(C)CCCC(C)CCCC(C)C (stereo unspecified) the results were Pf growth 48h inactive and Pf growth 96h inactive.
Screening O=C(COC(=O)c1ccc2ncsc2c1)Nc1cccc(Cl)c1 returned Pf growth 48h inactive and Pf growth 96h inactive.
Screening CC(Oc1ccc(F)cc1)C(=O)Nc1cccc(-c2nn[nH]n2)c1 (stereo unspecified) returned Shiga toxin inh inactive, Pf growth 48h inactive, Giardia FBPA inh-1 inconclusive, NS1 inh inactive, CHX counter inactive and Pf growth 96h inactive.
`Cc1cc(C(=O)COC(=O)C2=COCCO2)c(C)n1-c1cccc(F)c1` gave Pf growth 48h inactive and Pf growth 96h inactive.
For S=C(NCc1cccc(Cl)c1)NCc1ccco1 the results were Shiga toxin inh inactive, Pf growth 48h inactive, Giardia FBPA inh-1 inactive, NS1 inh inactive, CHX counter inactive and Pf growth 96h inconclusive.
`CCOCCCn1c(=O)c2ccccc2n2c(=S)[nH]nc12` gave Shiga toxin inh inactive, Pf growth 48h inactive, Giardia FBPA inh-1 12.6µM, NS1 inh inactive, CHX counter inactive, Pf growth 96h inactive, Giardia growth inactive, Mammalian tox inactive, Giardia FBPA inh-2 inactive, Rabbit FBPA inh inactive and GAPDH coupling inactive.
Screening CCn1ncc(NC(=S)Nc2ccc(OC)c(OC)c2)c1C(N)=O returned Shiga toxin inh inactive, Pf growth 48h inactive, Giardia FBPA inh-1 15.8µM, NS1 inh inactive, CHX counter inactive, Pf growth 96h inconclusive, Giardia growth inactive, Mammalian tox inactive, Giardia FBPA inh-2 inactive, Rabbit FBPA inh inactive and GAPDH coupling inactive.
For O=S(=O)(Nc1ccc(Cl)cc1)c1ccc(N2CCOCC2)c(NC(=S)NCCN2CCOCC2)c1 the results were Shiga toxin inh inactive, Pf growth 48h inconclusive, Giardia FBPA inh-1 5µM, CHX counter inactive, Pf growth 96h inactive, Giardia growth inactive, Mammalian tox inactive, Giardia FBPA inh-2 inconclusive, Rabbit FBPA inh 39.8µM and GAPDH coupling 39.8µM.
COc1cc(C(=O)NC(=S)Nc2nccs2)cc(OC)c1OC was read as Shiga toxin inh inactive, Pf growth 48h inactive, Giardia FBPA inh-1 14.1µM, NS1 inh inactive, CHX counter inactive, Pf growth 96h inconclusive, Giardia growth inconclusive, Mammalian tox inactive, Giardia FBPA inh-2 inactive, Rabbit FBPA inh inactive and GAPDH coupling inactive.
Screening COc1ccc(/C=N/Nc2ncc(-c3ccccc3)cn2)c(OC)c1 returned Shiga toxin inh inactive, Pf growth 48h inactive, Giardia FBPA inh-1 inactive, NS1 inh inactive, CHX counter inactive and Pf growth 96h inconclusive.
Screening O=C(O)CSc1nnc(-c2ccccc2)c(-c2ccccc2)n1 returned Shiga toxin inh inactive, Pf growth 48h inactive, Giardia FBPA inh-1 inactive, NS1 inh inactive, CHX counter inactive and Pf growth 96h inactive.
COC(=O)c1cnc(NNS(=O)(=O)c2ccc(Cl)cc2)nc1C(F)(F)F was read as Shiga toxin inh inactive, Pf growth 48h inactive, Giardia FBPA inh-1 16µM, NS1 inh inactive, CHX counter inactive, Pf growth 96h inactive, Giardia growth inactive, Mammalian tox inactive, Giardia FBPA inh-2 inactive, Rabbit FBPA inh inactive and GAPDH coupling inactive.
`NS(=O)(=O)c1ccc(CCNCC#Cc2ccccc2)cc1` gave Shiga toxin inh inactive, Pf growth 48h inactive, Giardia FBPA inh-1 22µM, NS1 inh inactive, CHX counter inactive, Pf growth 96h inactive, Giardia growth inactive, Mammalian tox inactive, Giardia FBPA inh-2 inactive, Rabbit FBPA inh inactive and GAPDH coupling inactive.
`Cc1ccc(OCC(=O)N/N=C/c2cccc3cccnc23)cc1` gave Shiga toxin inh inactive, Pf growth 48h inactive, NS1 inh inactive, CHX counter inactive and Pf growth 96h inconclusive.
Cc1ccccc1C(=O)NC(=S)Nc1ncccn1 was read as Shiga toxin inh inactive, Pf growth 48h inactive, Giardia FBPA inh-1 4.47µM, NS1 inh inactive, CHX counter 18.4, Pf growth 96h inconclusive, Giardia growth inactive, Mammalian tox inactive, Giardia FBPA inh-2 inactive, Rabbit FBPA inh inactive and GAPDH coupling inactive.
